Source: PubChem (National Center for Advancing Translational Sciences (NCATS))
FLuc inh: blocks purified firefly luciferase enzyme activity; P08659; purified P. pyralis luciferase, luminescence, biochemical; Potency, µM (doses to about 115 µM), actives largely listed as inhibitors; 76,000 tested, 2.5% active; AID 1347043; further: nearly all actives have a fitted effect of over 65% in size
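Biochemical qHTS: compound (6-point titration) added to 10uM D-luciferin plus 10uM ATP in Tris acetate pH 7.5 buffer with Mg, Tween-20 and BSA, then purified enzyme at 10nM; light output imaged.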
3T3 cytotox: NIH 3T3 cell cytotoxicity | NIH 3T3 viability, CellTiter-Glo ATP luminescence, 48-72 h | Potency, µM (highest dose often 96.7 µM), inactives show at the top dose activity change, negative = cytotoxicity, actives largely listed as inhibitors | 94,000 tested, 4.3% active | AID 1345082; further: nearly all actives have a fitted effect of over 55% in size
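Cells were seeded at 400 per well, treated with pin-transferred compound, and kept 48 or 72 hr at 37 °C before CellTiter-Glo addition and luminescence imaging of cellular ATP.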
hNpr1 antagonist: blocks ANP-stimulated signaling of human Npr1 receptor; HEK293 hNpr1 GloSensor cGMP, ANP-stimulated luminescence; P16066; 76,000 tested, 1.6% active; Potency, µM (titrated, usually from 46.3 µM), without a hit: at the highest dose activity change, negative = inhibition, hits mostly inhibitors; calls by dose curve; further: nearly all actives have a fitted effect of over 60% in size
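HEK293 cells stably expressing human Npr1 and cGMP GloSensor pGS-40F, loaded 2 h with 2% GloSensor reagent, given compound 30 min at room temperature. Luminescence read before and 20 min after 0.1 nM hNppA.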
GPT2 inhibitor: inhibitors of human GPT2 alanine aminotransferase; Q8TD30; Recombinant GPT2, coupled pyruvate oxidase/HRP Amplex Red fluorescence; Potency, µM (top dose mostly 57.7 µM), without a hit: at the top dose activity change, negative = inhibition, usual class: inhibitors; 100,000 tested, 0.25% active; AID 1671188; further: nearly all actives have a fitted effect of over 60% in size
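Fluorescence read-out: pyruvate from GPT2 turnover coupled to pyruvate oxidase, HRP and Amplex Red (0.2mM ThPP, 0.2U/mL PO and HRP, 50uM Amplex final). Substrates 250uM a-KG, 2mM L-alanine; enzyme 10ng/uL; 30 min RT.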
HEK293 tox: HEK 293 cell cytotoxicity; HEK 293 viability, ATP luminescence (CellTiter-Glo), 48-72 h; Potency, µM (doses to about 115 µM), for the others: at the highest dose activity change, negative = cytotoxicity, usual class: inhibitors; 94,000 tested, 6.6% active; AID 1345083; further: nearly all actives have a fitted effect of over 60% in size
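HEK 293 cells seeded at 250 cells/well were exposed to compound for 48 or 72 hr at 37 degree Celsius. Viability taken as ATP content by CellTiter-Glo luminescence.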
Active calls of the source: *; [ ] = another dose, or the depositor's remark. Only some compounds are listed: those with a hit (about 10% of all), similar ones and a draw of the others. Unless noted, the call rests on the fitted dose curve; in most records, active means well fitted curve in the direction sought with a large enough effect; inconclusive means small, poorly fitted or top-dose-only effect, or another doubt; inactive means no such curve, though single readings can be large; an effect the other way counts as inactive or inconclusive. On the % scale 0 is the no-effect control and ±100 the full control effect; potency means the concentration at half of the fitted maximal effect.

For Cc1ccc(NC(=O)C2CCCN(c3ccnc4ccnn34)C2)cc1 (stereo unspecified) the results were 3T3 cytotox inconclusive, GPT2 inhibitor -17.9% and HEK293 tox 35.5µM*.
`CN(C)c1nc(NCCN2CCOC2=O)ncc1F` gave FLuc inh inactive, 3T3 cytotox -3.5%, hNpr1 antagonist -4.4%, GPT2 inhibitor -2.3% and HEK293 tox -14.5%.
For C[C@H]1CCCN1C(=O)c1nnc(CNCc2cccc(Cl)c2)n1-c1ccccc1 the results were FLuc inh inactive, 3T3 cytotox inconclusive, hNpr1 antagonist -6.2%[70.6 µM], GPT2 inhibitor 0.5%[88.5 µM] and HEK293 tox inconclusive.
Screening O=C(CN1C(=O)NC2(CCOCC2)C1=O)Nc1ccc2c(c1)OCCO2 returned FLuc inh 44.7µM*, 3T3 cytotox 1.1%, hNpr1 antagonist 3.0%, GPT2 inhibitor inactive and HEK293 tox 1.9%.
Screening CC(C)c1ccc(OCc2nnc(C(=O)N3CCC[C@@H]3C)n2-c2cccnc2)cc1 returned FLuc inh inactive, 3T3 cytotox 14.1µM*, hNpr1 antagonist -1.7%[70.6 µM], GPT2 inhibitor inactive and HEK293 tox inconclusive.
For Cc1ccc(-c2cccc(CN)c2)cc1Cl the results were 3T3 cytotox 28.2µM*, GPT2 inhibitor -1.3%[88.5 µM] and HEK293 tox inconclusive.
CC(C)c1ccc(-c2cc(=O)c3ccccc3o2)cc1 was read as GPT2 inhibitor inactive.
Screening C=CCCC(=O)N1[C@@H](c2ccccc2)[C@@H](C(=O)OCC)C[C@]12CCCCNC2=O returned 3T3 cytotox inconclusive and HEK293 tox 3.0%.
Cn1cc(-c2ccccc2)cc1C(=O)N1CCCC1 was read as FLuc inh inactive, 3T3 cytotox -9.5%, hNpr1 antagonist -1.1%, GPT2 inhibitor inactive and HEK293 tox inconclusive.
For COc1ccc(NC(=O)NC[C@H]2O[C@H](Cc3cc(-c4cccc(O)c4)on3)CC[C@@H]2O)cc1 the results were FLuc inh inconclusive, 3T3 cytotox -16.8%, hNpr1 antagonist 11.2µM*, GPT2 inhibitor inactive and HEK293 tox -16.4%.
Screening CCCCNC(=O)CC(c1cccc(OC)c1)c1c[nH]c2ccccc12 (stereo unspecified) returned FLuc inh inactive, 3T3 cytotox inconclusive, hNpr1 antagonist -6.9%, GPT2 inhibitor inactive and HEK293 tox 79.4µM*.
Screening CCOc1cc(=O)n2c(c1C(=O)Nc1ccc3c(c1)OCO3)CCCC2 returned FLuc inh 39.8µM*, 3T3 cytotox inconclusive, hNpr1 antagonist -1.5%, GPT2 inhibitor inactive and HEK293 tox inconclusive.
`O=C(CC1CCCC1)N1CCC2(CC1)CC(CO)N(C(=O)c1ccccc1)C2` (stereo unspecified) gave 3T3 cytotox inconclusive, GPT2 inhibitor -3.8% and HEK293 tox 0.0%.
For COc1ccc(F)cc1-c1cccc(C(=O)NCCNC(=O)Nc2ccccc2)c1 the results were 3T3 cytotox 35.5µM*, GPT2 inhibitor inactive and HEK293 tox 50.1µM*.
For Oc1ccccc1CNC1(Cc2cc(-c3ccc(F)cc3)on2)COC1 the results were FLuc inh inactive, 3T3 cytotox inconclusive, hNpr1 antagonist inconclusive, GPT2 inhibitor 1.2%[88.5 µM] and HEK293 tox 100µM*.
Screening CC1=C[C@@H](CNCc2cccnc2)[C@H](C(C)C)C[C@H]1Cc1nnc(-c2ccccc2F)o1 returned FLuc inh inactive, 3T3 cytotox -24.8%[138 µM], hNpr1 antagonist -10.5%[70.6 µM], GPT2 inhibitor -8.1%[88.5 µM] and HEK293 tox inconclusive.
COc1cccc(C(=O)N(C)Cc2ccc(-c3ccccc3)cc2)c1 was read as FLuc inh inactive, 3T3 cytotox inconclusive, hNpr1 antagonist 5.8%[70.6 µM], GPT2 inhibitor -2.1%[88.5 µM] and HEK293 tox 70.8µM*.
O=C(NCCc1cccnc1)c1ccc(-c2nnc3ccc(NC(=O)C4CCC4)cn23)cc1 was read as FLuc inh inactive, 3T3 cytotox 35.5µM*, hNpr1 antagonist -1.0%, GPT2 inhibitor inactive and HEK293 tox inconclusive.
`COc1ccccc1-c1ccc(CN2CCC(NC(=O)c3ccccn3)C2)cc1` (stereo unspecified) gave 3T3 cytotox inconclusive, GPT2 inhibitor inactive and HEK293 tox inconclusive.
Clc1ccc(-c2cnc([C@@H]3COCCN3Cc3ccccc3)[nH]2)cc1 was read as FLuc inh inactive, 3T3 cytotox inconclusive, hNpr1 antagonist inconclusive, GPT2 inhibitor inactive and HEK293 tox 89.1µM*.
Cc1noc2c(NC3CCC(O)CC3)cc(-c3cccnc3)nc12 (stereo unspecified) was read as FLuc inh inactive, 3T3 cytotox 25.1µM*, hNpr1 antagonist 8.0%[70.6 µM], GPT2 inhibitor -32.8%[88.5 µM] and HEK293 tox -17.6%[172 µM].
For CC(C)CN1C(=O)COC[C@@H]1[C@H](O)c1ccc(NC(=O)c2ccc(F)cc2)cc1 the results were FLuc inh inconclusive, 3T3 cytotox -21.5%[138 µM], hNpr1 antagonist -16.7%[70.6 µM], GPT2 inhibitor inactive and HEK293 tox -19.7%[172 µM].
COC(=O)c1ccc(CN2C(=O)[C@@H]3C[C@@H](O)CN3C3(CN(Cc4ccc(F)cc4)C3)C2=O)cc1 was read as FLuc inh inactive, 3T3 cytotox -17.7%, hNpr1 antagonist -0.1%, GPT2 inhibitor inactive and HEK293 tox -1.1%.
For O=C(NCCc1noc(-c2ccccc2)n1)c1n[nH]c2c1CCCCCC2 the results were 3T3 cytotox inconclusive, GPT2 inhibitor inactive and HEK293 tox inconclusive.
`COc1ccc(Nc2n[nH]c(C(O)c3cccc(C(F)(F)F)c3)n2)cn1` (stereo unspecified) gave FLuc inh inactive, 3T3 cytotox inconclusive, hNpr1 antagonist -22.0%[70.6 µM], GPT2 inhibitor inactive and HEK293 tox inconclusive.
Screening COc1cccc(CN2CCc3nc(C(=O)Nc4cccnc4)oc3CC2)c1 returned FLuc inh 22.4µM*, 3T3 cytotox inconclusive, hNpr1 antagonist inconclusive, GPT2 inhibitor 2.7%[88.5 µM] and HEK293 tox inconclusive.
`C[C@]1(CO)[C@H]2Cc3sc(NC(=O)c4ccc(F)cc4)nc3[C@@H](CC(=O)O)[C@]2(C)CC[C@H]1O` gave FLuc inh inactive, 3T3 cytotox -1.4%, hNpr1 antagonist 1.5%, GPT2 inhibitor 0.5% and HEK293 tox 2.6%.
Screening Cn1ncc2c(C(=O)NCCCc3ccccc3)cc(-c3ccc([S+](C)(=O)[O-])cc3)nc21 returned 3T3 cytotox inconclusive, GPT2 inhibitor -34.5% and HEK293 tox 50.1µM*.
